# Bioassay records as filed in PubChem BioAssay.
# HCMV inh: inhibitors of human cytomegalovirus | HFF cells, HCMV-luciferase reporter, 72 h; active compounds read low | activity change, negative = inhibition, % at 57.5 µM | 410,000 tested, 4.5% active | AID 1259415; in the data active = activity change below about -60%; inconclusive = no clear call, values can overlap the other calls; inactive = above about -39%
#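 HFF cells seeded 16 h at 37C, treated with compounds, infected with luciferase-reporter HCMV at MOI 1 PFU/cell; luciferase read at 72 h post infection, normalized to buffer-only and Salinomycin controls.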
# VACV Venus inh: inhibitors of vaccinia virus (Venus reporter). AID 720580. Potency, µM (top dose mostly 36.5 µM), for the others: at the highest dose activity change, negative = inhibition, most hits filed as inhibitors. Vaccinia virus Venus reporter expression, fluorescence. 330,000 tested, 0.46% active; calls by dose curve; tested in A549 cells; note: potency is the fitted concentration of half-maximal effect; nearly all actives have a fitted effect of over 30% in size
# Vaccinia mCherry: inhibitors of vaccinia virus infection (mCherry reporter signal); Vaccinia virus mCherry reporter infection, fluorescence; Potency, µM (doses to about 36.5 µM), for the others: at the highest dose activity change, negative = inhibition, actives largely listed as inhibitors; 310,000 tested, 0.63% active; AID 720579; calls by dose curve; tested in A549 cells; note: potency is the fitted concentration of half-maximal effect; nearly all actives have a fitted effect of over 35% in size
# MARV entry inh: blocks Marburg virus binding to or entry into cells | Potency, µM (doses to about 37.8 µM), for inactives: top-dose activity change, negative = inhibition, hits mostly inhibitors | 300,000 tested, 1.8% active | Marburg virus pseudotyped entry inhibition, cell reporter; calls by dose curve; tested in HEK293 cells; note: potency is the fitted concentration of half-maximal effect
# Lassa entry inh: blocks Lassa virus binding to or entry into cells. Lassa virus pseudotype entry inhibition, cell reporter. Potency, µM (titrated, usually from 37.9 µM), for the others: at the top dose activity change, negative = inhibition, usual class: inhibitors. 300,000 tested, 1.2% active; calls by dose curve; tested in HEK293 cells; note: potency is the fitted concentration of half-maximal effect; nearly all actives have a fitted effect of over 50% in size
# FMDV antiviral: foot and mouth disease virus antiviral activity | FMDV antiviral cell-based qHTS | Potency, µM (highest dose often 57.9 µM), without a hit: top-dose activity change, negative = inhibition, most hits filed as inhibitors | 410,000 tested, 1.2% active | AID 1159524; calls by dose curve; tested in HEK293T cells; note: read-out not given here; potency is the fitted concentration of half-maximal effect; nearly all actives have a fitted effect of over 45% in size
# The depositor's hits bear a star; i = inactive; ? = inconclusive; . = not tested or not shown; [ ] = remark or other dose. This is a sample that favours compounds with a hit; in the whole collection about 6.5% have one here. % is set by controls: 0 for no effect and ±100 for the full control effect.
SMILES,HCMV inh,VACV Venus inh,Vaccinia mCherry,MARV entry inh,Lassa entry inh,FMDV antiviral
CC(C)N1CC(O)=C(c2nc3ccccc3[nH]2)C1=N,13.2,-8.8%,-7.4%,?,?,58.3%
O=C(Nc1ccc(S(=O)(=O)Nc2ccccc2)cc1)N1CCCC1,8.3,-12.0%,-5.6%,.,-4.4%[46.1 µM],-12.4%
O=C(c1ccc(C(F)(F)F)cc1)N(Cc1cc2ccc(F)cc2nc1N1CCOCC1)C1CC1,.,-0.6%,-5.3%,.,.,2.2%
O=C(C[N+]12CCCc3cccc(c31)CCC2)c1ccccc1,.,?,-11.3%,.,.,.
COc1cccc(NC(=O)NC2(C(F)(F)F)Oc3ccccc3O2)c1,29.9,-23.9%,?,8.2µM*,-18.9%,-19.7%
CCNc1ncc2nc(-c3cc(F)cc(F)c3)c(=O)n(C[C@H]3CCCO3)c2n1,.,.,.,.,.,-4.4%
CCc1cc2c(=O)c(-c3nc4ccccc4[nH]3)coc2c(CN2CCCCC2C)c1O (stereo unspecified),-22.7,-2.8%[7.34 µM],-15.5%[7.34 µM],.,.,?
Cc1ccc(-n2nnnc2SC(C)C(=O)Nc2ccccc2-c2ccccc2)cc1 (stereo unspecified),-61.1*,2.3%,i,-18.4%[46.1 µM],-10.6%,-22.7%
CCOc1ccc(NC(=O)c2nc(S(=O)(=O)Cc3ccccc3)ncc2Cl)cc1,.,-24.5%,-25.1%,.,.,.
Cc1noc(/C=C/c2cccs2)c1S(=O)(=O)N1CCC(C(=O)Nc2ccc(F)c(Cl)c2)CC1,-73.4*,-22.1%,-19.3%,14.2%[46.1 µM],-21.0%[46.1 µM],?
COc1ccc(-c2[nH]c(-c3ccc(Cl)cc3)nc2SCC(=O)Nc2nccs2)cc1,-79.3*,-22.1%,0.7%,12.9%,5.1%,-28.9%
CCCCCCn1c(=O)n2n(c1=O)C[C@]1(OC(=O)NC3CCCC3)CN(S(=O)(=O)c3ccc(C)cc3)C[C@]1(O)C2,-12.5,?,-0.7%,.,.,0.0%
CC1=C(C(=O)Nc2cc(C(=O)N3CCC(C)CC3)ccc2C)SCCO1,-63.4*,24.0%[7.34 µM],10.1%[7.34 µM],.,.,-7.9%
O=[N+]([O-])c1ccc(S(=O)Cc2ccccc2)c([N+](=O)[O-])c1 (stereo unspecified),-96.9*,-15.5%,-6.4%,?,11.2µM*,14.1µM*
CC(C)Oc1cccc(C(=O)C2CCCN(C(=O)c3cc(C(F)(F)F)[nH]n3)C2)c1 (stereo unspecified),-19.0,-18.7%,-21.6%,-20.2%[46.1 µM],12.6µM*,-7.2%
COc1ccccc1C1CN(CC(=O)N[C@H]2CCCCNC2=O)Cc2ccccc2O1 (stereo partly specified),.,6.2%,-15.2%,.,.,-6.4%
COc1cccc(/C=N/Nc2nc3ccccc3n3cnnc23)c1O,-102.9*,?,4.47µM*,8.91µM*,?,4.6%
O=C(CSc1ncnc2nc[nH]c12)N1CCN(c2ccc(Cl)cc2)CC1,-69.1*,.,.,?,?,?
COC(=O)[C@]12CCCCC=C1N(Cc1cccc3ccccc13)C(=O)[C@H](CC(=O)NCc1ccccc1)C2,26.2,2.8%,-1.3%,.,.,0.0%
COc1ccccc1NS(=O)(=O)c1cc(NC(=O)C(C)C)ccc1N1CCCCC1,-37.6,-1.1%,-2.9%,0.794µM*,?,54.9%
CCOC(=O)c1c(-c2ccccc2)oc2ccc(NS(=O)(=O)c3ccc(C)cc3)cc12,-11.5,-22.9%,-27.1%,.,?,22.6%
Cc1ccc(CNC(=O)[C@H](C)N2C(=O)N3CCc4c([nH]c5ccccc45)[C@@]3(C)C2=O)cc1,3.9,-6.0%,-2.2%,.,.,?
Nc1[nH]nc2nc(NCc3ccccc3)c3c(c12)CCN(Cc1ccccc1)C3,0.6,0.0%,-19.3%,?,12.6µM*,-22.3%
CCN1/C(=C/C=C/c2sc3ccccc3[n+]2CC)Sc2ccccc21,.,i,i,.,.,14.1µM*
COc1ccc(C2c3c(oc4cc(C)cc(C)c4c3=O)C(=O)N2Cc2ccco2)cc1OC (stereo unspecified),-2.4,35.0%,25.7%,2.0%[46.1 µM],14.1%[46.1 µM],-8.0%
SMILES,HCMV inh,VACV Venus inh,Vaccinia mCherry,MARV entry inh,Lassa entry inh,FMDV antiviral
Nc1ccc(C(=O)n2c3ccccc3c3ccccc32)cc1,-79.1*,?,.,3.98µM*,?,?
O=C(O)c1ccccc1Nc1ccc([N+](=O)[O-])cc1,?,22.7%,?,0.501µM*,1.12µM*,46.5%
Cc1ccsc1/C=N/NC(=O)CNC(=O)c1ccccc1,0.0,.,.,.,.,-4.9%
Cc1ccc(/C=C/C(=O)c2c(C)nc3ccccn23)cc1,-88.1*,.,.,?,-29.3%,-9.5%
CCCCOc1ccc(Cn2c(=O)oc3ccc(C)cc32)cc1,17.6,-0.8%,3.1%,-29.0%[46.1 µM],-5.4%[46.1 µM],-3.2%
CCNC(=O)[C@@H]1[C@@H](CO)[C@@H]2Cn3c(cccc3=O)[C@@H]2N1Cc1cccc(F)c1,16.8,.,.,.,.,.
COc1cc(NC(=O)c2nnn(CC(=O)Nc3cc(C)ccc3C)c2N)cc(OC)c1,-69.5*,-3.4%,i,.,-7.6%[46.1 µM],-0.1%
N[C@H]1C(O)O[C@H](CO)[C@@H](O)[C@@H]1O (stereo partly specified),-11.3,-11.7%,i,.,.,-18.6%
C#CCOCCOCCOCCNc1nc(N2CCN(C(=O)CCCCCCCCCCNC(=O)Cn3cc(CCCCCN)nn3)CC2)nc(N2CCN(C(=O)CCCCCCCCCCNC(=O)[C@H](CO)n3cc(CCCCCN)nn3)CC2)n1,.,?,i,.,.,-20.1%
Cc1oc(-c2ccc(Cl)cc2)nc1CS(=O)CC(=O)NCCCN1CCN(Cc2ccccc2)CC1 (stereo unspecified),-93.4*,.,.,.,.,-13.5%
CC(=O)Nc1cc(C(=O)N2CCN(c3ccccc3)CC2C)cc2ncn(CCc3ccccn3)c12 (stereo unspecified),.,9.0%,2.1%,.,.,0.0%
Cc1ccc(C)c(CN2C(=O)c3ccccc3S(=O)c3ccc(C(=O)N4CCN(c5ccccn5)CC4)cc32)c1 (stereo unspecified),-98.2*,-3.6%,?,?,?,-25.4%
C/C(=N\Nc1ccc(F)cc1F)c1ccccc1O,-68.9*,-3.5%,-19.2%,4.6%[46.1 µM],.,43.7%
COC1=CC(=O)C(O)=C/C1=C\C=C\c1ccccc1,.,1.6%,-5.1%,.,.,39.8µM*
Cc1ccc(/C=C/C(=O)NCc2ccc3c(c2)OCO3)o1,-62.4*,-3.5%,-16.4%,7.4%,1.4%,27.4%
CC(C)C[C@H]1COc2cc(NCc3ccc(Cl)c(Cl)c3)ccc2S(=O)(=O)N1,-13.0,.,.,.,.,.
NC(=S)N/N=C\c1c2ccccc2cc2ccccc12,-24.4,?,?,?,13.4%,0.0%
COc1ccc(CCN(C)C(=O)c2cnn(-c3nccc(-c4ccc(C)o4)n3)c2C)cc1OC,.,-11.3%,-17.3%,.,.,31.8%
CC1CCc2c(sc3nnn(CC(=O)Nc4cccc(C(F)(F)F)c4)c(=O)c23)C1 (stereo unspecified),6.0,-4.0%,-11.2%,3.0%[46.1 µM],2.4%[46.1 µM],-7.8%
C=CCc1ccccc1OCC(O)CNC(C)C (stereo unspecified),-8.5,-10.7%,-0.5%,17.8µM*,1.8%,-20.6%
COc1cccc([C@H]2NC(=O)C[C@@H]3C[C@@H](C)[C@@H](c4cccc(OC)c4)N3C(=O)C=CC[C@@H]2C)c1,.,.,.,7.9%[14.2 µM],?,.
